SMILES strings stand for the structures. Inconclusive results are not listed. The source made the active and inactive calls. Calls come from the whole dose curve; as a rule, active = well fitted inhibition curve with a large enough effect; inconclusive = small, poorly fitted or top-dose-only effect; inactive = flat fitted curve, though single readings scatter. Where a SMILES comes first, the peptide text is derived from it. [ ]: non-standard residue; d: D form. pGlu = O=C1CC[C@@H](C(=O)O)N1
% is set by controls: 0 for no effect and ±100 for the full control effect; potency is the fitted concentration of half-maximal effect.

The subject of the first assay is NIH3T3. Put plainly: qHTS assay to identify novel small-molecules to repurpose for Merkel cell carcinoma treatment (AID 1296009). Note: nearly all actives have a fitted effect of over 60% in size. The note with it: MCC and control cell lines, CellTiter-Glo viability, 72 h; at 44.8 µM (top of the series) unless noted. The method, boiled down: (§1)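 Viability readout: ATP luminescence (CellTiter-Glo) after 72 hr drug exposure at 37 degree celsius. Dose-response format was 8 points for NPC and 11 points for MIPE; data normalized to in-plate controls.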
As to `N#CSCC(=O)O`, the call was inactive.
`Nc1nc2ccccc2n1Cc1ccc(F)cc1`: the call was inactive.
`CCOC(=O)c1cc(=O)c2c(OCC(COc3cccc4oc(C(=O)OCC)cc(=O)c34)OC(=O)[C@@H](N)CCCCN)cccc2o1`: the call was inactive.

A further assay deals with UISO. Described as above. The note with it: MCC and control cell lines, CellTiter-Glo viability, 72 h; series mostly up to 46 µM; activity change, negative = cytotoxicity: at the top concentration. The gist of the method:
as §1
On to `Cc1cnc(NS(=O)(=O)c2ccc(N)cc2)nc1`, for which the “activity change, negative = cytotoxicity” value was 12.8% (inactive).
Still for that read-out and setting: then `CC1c2ccccc2CN1NC(=O)c1ccc(Cl)c(S(N)(=O)=O)c1` (stereo not drawn), with 23.8% (inactive); and `CCC[C@H](N[C@@H](C)C(=O)N1[C@H](C(=O)O)C[C@@H]2CCCC[C@@H]21)C(=O)OCC`, with -13% (inactive).
Turning to `N#CSCC(=O)O`, the “activity change, negative = cytotoxicity” value was 16.1% (inactive).
The same measure, in the same setting: the value for `O=C(NO)c1ccccc1` was -13.5% [at 92.7 µM] (inactive).
On the same count and under the same terms, the value for `Cc1cccc(N(C)C(=S)Oc2ccc3c(c2)CCC3)c1` was -10.7% (inactive); that for `CC(=O)[C@H]1CC[C@H]2[C@@H]3C=CC4=CC(=O)CC[C@@]4(C)[C@@H]3CC[C@]12C` was -7.79% (inactive).
Consider `O=C(OCCN1CCOCC1)c1cccnc1Nc1cccc(C(F)(F)F)c1`, for which the “activity change, negative = cytotoxicity” value was 0.125% (inactive).
Consider `COC(=O)c1cc(Cl)ccc1NS(=O)(=O)C(F)(F)F`, for which the “activity change, negative = cytotoxicity” value is 3.21% (inactive).
With `CC1CC(=O)NN=C1c1ccc(NCC(C)(C)NCC(O)COc2cc(Cl)ccc2C#N)cc1` (stereo not drawn), the “activity change, negative = cytotoxicity” value was -1.46% (inactive).
`c1ccc(C(O[C@H]2CCCN(CCc3ccc4c(c3)OCO4)C2)c2ccccc2)cc1`: the “activity change, negative = cytotoxicity” value was -1.45% (inactive).
On to `O=C(CS(=O)Cc1ccco1)NC/C=C\COc1cc(CN2CCCCC2)ccn1` (stereo not drawn), for which the “activity change, negative = cytotoxicity” value was 6.08% (inactive).
With `CCc1cc2cc(OC)c(OC)cc2c(Cc2ccccc2)n1`, the “activity change, negative = cytotoxicity” value is -11.6% (inactive).
As for `CCCC(=O)O[C@]1(C(=O)CC)CC[C@H]2[C@@H]3CCC4=CC(=O)CC[C@]4(C)[C@H]3[C@@H](O)C[C@@]21C`, the “activity change, negative = cytotoxicity” value was -25.1% (inactive).
As to `O=C(CCCl)NCCc1ccccc1`, the “activity change, negative = cytotoxicity” value is 10.8% (inactive).
Turning to `C[N+]1(C)CCC(OC(=O)C(O)(c2ccccc2)C2CCCC2)C1` (stereo not drawn), the “activity change, negative = cytotoxicity” value is 4.8% (inactive).
The same measure, in the same setting: then `CCNC(=O)[C@@H]1CCCN1C(=O)[C@H](CCCN=C(N)N)NC(=O)[C@H](CC(C)C)NC(=O)CNC(=O)[C@H](Cc1ccc(O)cc1)NC(=O)[C@H](CO)NC(=O)[C@H](Cc1c[nH]c2ccccc12)NC(=O)[C@H](Cc1cnc[nH]1)NC(=O)[C@@H]1CCC(=O)N1` ([pGlu]HWSYGLRP-NHEt), with -8.75% (inactive); and `CC(C)Cc1ccc(C(C)C(=O)OCc2ccccn2)cc1` (stereo not drawn), with 10% (inactive); and `CC(CC1c2ccccc2CCc2ccccc21)CN(C)C` (stereo not drawn), with -14.8% (inactive).
Same read-out and setting: then `CCCCCCOC(=O)NC(=N)c1ccc(NCc2nc3cc(C(=O)N(CCC(=O)OCC)c4ccccn4)ccc3n2C)cc1`, with -16.8% (inactive).
In the case of `Oc1cccc2[nH]ccc12`, the Potency is 26.6 µM (active).
Regarding `C[N+](C)(CCOc1ccccc1)Cc1cccs1`, the “activity change, negative = cytotoxicity” value is -19.9% (inactive).
Regarding `C/C(=N/NC(=O)c1ccncc1)C(=O)O`, the “activity change, negative = cytotoxicity” value is 20% (inactive).
Turning to `O=C(CCC1CCN(Cc2ccccc2)CC1)c1ccc2c(c1)NCCCC2`, the “activity change, negative = cytotoxicity” value was -30% (inactive).
On to `C[N+]1(CC2COC(c3ccccc3)(c3ccccc3)O2)CCCCC1` (stereo not drawn), for which the “activity change, negative = cytotoxicity” value is -6.61% [at 16.1 µM] (inactive).
As to `CCOC(=O)c1cc(=O)c2c(OCC(COc3cccc4oc(C(=O)OCC)cc(=O)c34)OC(=O)[C@@H](N)CCCCN)cccc2o1`, the “activity change, negative = cytotoxicity” value was 9.37% (inactive).
Same read-out and setting: then `C=CCOc1cc(Cl)ccc1C(=O)NCCN(CC)CC`, with -7.6% (inactive).
In the case of `CCOc1ncc(F)c(=O)[nH]1`, the “activity change, negative = cytotoxicity” value was 20.7% (inactive).
`O=C1OC2(c3ccccc31)c1cc(I)c(O)c(I)c1Oc1c2cc(I)c(O)c1I`: the “activity change, negative = cytotoxicity” value was -28.9% (inactive).

For another assay, the system named is WaGa. Described as above. The note with it: MCC and control cell lines, CellTiter-Glo viability, 72 h; series mostly up to 46 µM; activity change, negative = cytotoxicity: at the top concentration. The gist of the method: as §1
In the case of `Cc1cnc(NS(=O)(=O)c2ccc(N)cc2)nc1`, the “activity change, negative = cytotoxicity” value is 2.79% (inactive).
`CC1c2ccccc2CN1NC(=O)c1ccc(Cl)c(S(N)(=O)=O)c1` (stereo not drawn): the “activity change, negative = cytotoxicity” value was 6.21% (inactive).
Consider `N#CSCC(=O)O`, for which the “activity change, negative = cytotoxicity” value was 2.78% (inactive).
As for `CC(C)(C)C1CCC(CC2=C(O)c3ccccc3C(=O)C2=O)CC1` (stereo not drawn), the “activity change, negative = cytotoxicity” value is 8.72% (inactive).
On the same count and under the same terms, the value for `CCOC(=O)N1CCC(Nc2ccc(Cl)cc2N)CC1` was -28.6% (inactive).
Regarding `O=C(NO)c1ccccc1`, the Potency was 32.6 µM (active).
Consider `CC(=O)[C@H]1CC[C@H]2[C@@H]3C=CC4=CC(=O)CC[C@@]4(C)[C@@H]3CC[C@]12C`, for which the “activity change, negative = cytotoxicity” value is -21% (inactive).
On to `COC(=O)c1cc(Cl)ccc1NS(=O)(=O)C(F)(F)F`, for which the “activity change, negative = cytotoxicity” value is 13% (inactive).
As to `CC1CC(=O)NN=C1c1ccc(NCC(C)(C)NCC(O)COc2cc(Cl)ccc2C#N)cc1` (stereo not drawn), the “activity change, negative = cytotoxicity” value was -0.62% (inactive).
For the molecule `O=C(CS(=O)Cc1ccco1)NC/C=C\COc1cc(CN2CCCCC2)ccn1` (stereo not drawn), the “activity change, negative = cytotoxicity” value is 10.9% (inactive).
For the molecule `CCc1cc2cc(OC)c(OC)cc2c(Cc2ccccc2)n1`, the “activity change, negative = cytotoxicity” value is -1.96% (inactive).
Consider `O=C(CCCl)NCCc1ccccc1`, for which the “activity change, negative = cytotoxicity” value is 9.58% (inactive).
On to `Oc1ccc(CCNCCCCCCNCCc2ccccc2)cc1O`, for which the Potency is 10.6 µM (active).
For the molecule `C[N+]1(C)CCC(OC(=O)C(O)(c2ccccc2)C2CCCC2)C1` (stereo not drawn), the “activity change, negative = cytotoxicity” value was 2% (inactive).
Same read-out and setting: then `CCNC(=O)[C@@H]1CCCN1C(=O)[C@H](CCCN=C(N)N)NC(=O)[C@H](CC(C)C)NC(=O)CNC(=O)[C@H](Cc1ccc(O)cc1)NC(=O)[C@H](CO)NC(=O)[C@H](Cc1c[nH]c2ccccc12)NC(=O)[C@H](Cc1cnc[nH]1)NC(=O)[C@@H]1CCC(=O)N1` ([pGlu]HWSYGLRP-NHEt), with 2.3% (inactive).
In the case of `CC(C)Cc1ccc(C(C)C(=O)OCc2ccccn2)cc1` (stereo not drawn), the “activity change, negative = cytotoxicity” value was -20.2% (inactive).
Same read-out and setting: the value for `CC(CC1c2ccccc2CCc2ccccc21)CN(C)C` (stereo not drawn) was -7.68% (inactive); that for `CC(C)C[C@H](NC(=O)CNC(=O)[C@H](Cc1ccc(O)cc1)NC(=O)[C@H](CO)NC(=O)[C@H](Cc1c[nH]c2ccccc12)NC(=O)[C@H](Cc1cnc[nH]1)NC(=O)[C@@H]1CCC(=O)N1)C(=O)N[C@@H](CCCN=C(N)N)C(=O)N1CCC[C@H]1C(=O)NCC(N)=O` (stereo in doubt) was 13.2% (inactive).
For the molecule `CN1CCC(N(Cc2cccs2)c2ccccc2)CC1`, the “activity change, negative = cytotoxicity” value was -9.52% (inactive).
Take `CC[N+](CC)(CC)CCOC(=O)C(C1CCCC1)C1CCCC1`: the Potency was 9.44 µM (active).
In the case of `C/C(=N/NC(=O)c1ccncc1)C(=O)O`, the “activity change, negative = cytotoxicity” value was -2.01% (inactive).
Turning to `O=C(CCC1CCN(Cc2ccccc2)CC1)c1ccc2c(c1)NCCCC2`, the “activity change, negative = cytotoxicity” value was -14.4% (inactive).
As for `C[N+]1(CC2COC(c3ccccc3)(c3ccccc3)O2)CCCCC1` (stereo not drawn), the “activity change, negative = cytotoxicity” value was -27.9% [at 16.1 µM] (inactive).
Take `C=CCOc1cc(Cl)ccc1C(=O)NCCN(CC)CC`: the “activity change, negative = cytotoxicity” value was 12.5% (inactive).
Still for that read-out and setting: the value for `CCOc1ncc(F)c(=O)[nH]1` was 16.6% (inactive); that for `O=C1OC2(c3ccccc31)c1cc(I)c(O)c(I)c1Oc1c2cc(I)c(O)c1I` was -26% (inactive).

The record behind these values is PubChem BioAssay (NCATS).
